From PubChem
Shown are actives, neighbours in structure and some others; about 2.4% of the full set was active somewhere.
Pol kappa inh-1: qHTS for Inhibitors of Polymerase Kappa; AID 588579, 2011; Potency, µM (doses to about 107 µM), for the others: at the top dose activity, negative = inhibition, usual class: inhibitors; 400,000 tested, 0.53% active; purified Pol kappa, fluorescent DNA synthesis assay, 10 min; DNA polymerase kappa (Homo sapiens), Q9UBT6; note: potency is the fitted concentration of half-maximal effect; % is set by controls: 0 for no effect and ±100 for the full control effect
Target sequence (Q9UBT6 whole entry, looked up): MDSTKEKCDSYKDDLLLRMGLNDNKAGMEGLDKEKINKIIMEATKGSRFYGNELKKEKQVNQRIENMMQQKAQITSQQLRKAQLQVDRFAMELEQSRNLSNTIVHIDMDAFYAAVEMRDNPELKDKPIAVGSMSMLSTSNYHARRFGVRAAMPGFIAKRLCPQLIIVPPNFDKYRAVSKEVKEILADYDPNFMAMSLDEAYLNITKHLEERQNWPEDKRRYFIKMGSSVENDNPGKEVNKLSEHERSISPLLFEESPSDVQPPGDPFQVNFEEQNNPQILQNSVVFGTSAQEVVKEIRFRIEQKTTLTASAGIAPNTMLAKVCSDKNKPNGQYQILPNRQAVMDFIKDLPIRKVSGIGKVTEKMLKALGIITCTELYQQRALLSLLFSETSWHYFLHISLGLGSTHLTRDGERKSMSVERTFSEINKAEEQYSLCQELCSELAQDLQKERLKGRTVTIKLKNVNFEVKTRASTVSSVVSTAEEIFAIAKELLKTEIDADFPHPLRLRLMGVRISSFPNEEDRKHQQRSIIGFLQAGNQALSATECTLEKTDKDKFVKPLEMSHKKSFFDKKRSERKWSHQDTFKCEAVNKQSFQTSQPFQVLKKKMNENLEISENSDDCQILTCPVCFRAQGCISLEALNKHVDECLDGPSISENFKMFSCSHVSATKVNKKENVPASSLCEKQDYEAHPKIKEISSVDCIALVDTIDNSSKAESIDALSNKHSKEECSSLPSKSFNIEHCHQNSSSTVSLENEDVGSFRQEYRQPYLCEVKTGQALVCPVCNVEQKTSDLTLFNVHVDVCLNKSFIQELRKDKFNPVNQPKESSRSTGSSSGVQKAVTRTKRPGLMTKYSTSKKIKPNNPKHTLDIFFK
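Pol kappa 10 nM + cpd, 15 min RT; start w/ substrate 50 nM final; fluorescence kinetic read, 0 and 10 min. Neg ctrl: buffer, no enzyme.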
GLS inhibitor: qHTS for Inhibitors of Glutaminase (GLS); Potency, µM (titrated, usually from 45.5 µM), inactives show at the top dose activity change, negative = inhibition, usual class: inhibitors; GLS enzymatic activity, qHTS titration; 410,000 tested, 0.21% active; Glutaminase kidney isoform, mitochondrial (Homo sapiens), O94925; AID 624170, 2012; note: potency is the fitted concentration of half-maximal effect; % is set by controls: 0 for no effect and ±100 for the full control effect
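hKGA; 45 mM KH2PO4 pH 8.2 + 0.02% Tween-20; cpd via pin tool; 1 mM Gln soln; GluOx/HRP/Amplex Red; RT 30 min; fluor. t0 & final.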
APEX1 inh: qHTS Assay for Inhibitors of the Human Apurinic/apyrimidinic Endonuclease 1 (APE1). AID 2517, 2012. 350,000 tested, 0.35% active. recombinant APE1, TAMRA/BHQ-2 abasic DNA cleavage fluorescence. DNA repair nuclease/redox regulator APEX1 (Homo sapiens), P27695. Potency, µM (titrated, usually from 65.8 µM), for the others: at the highest dose activity change, negative = inhibition, most hits filed as inhibitors;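 note: potency is the fitted concentration of half-maximal effect; plate controls were vehicle for no effect and reference inhibitor for full effect; nearly all actives have a fitted effect of over 55% in size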
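APE1 at 0.75 nM final was preincubated with compound 15 min at room temperature, then 50 nM double-stranded THF abasic-site substrate (5'-TAMRA/3'-BHQ-2) was added. Fluorescence (ex 525/em 598 nm) was read kinetically; third-minus-first read gave activity.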
Pol eta inh-1: qHTS for Inhibitors of Polymerase Eta. DNA polymerase eta (Homo sapiens), Q9Y253. recombinant Pol eta, fluorescent DNA replication assay. Potency, µM (highest dose often 114 µM), for the others: at the highest dose activity change, negative = inhibition, actives largely listed as inhibitors. 390,000 tested, 1.2% active. AID 588591, 2011; note: potency is the fitted concentration of half-maximal effect; % is set by controls: 0 for no effect and ±100 for the full control effect
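Pol eta (10 nM) was preincubated with compounds for 15 min at room temperature, after which fluorescent replication substrate (50 nM final) was added to start the reaction. Fluorescence was read kinetically at 0 and 10 min.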
Pol iota inh: qHTS for Inhibitors of Polymerase Iota. DNA polymerase iota (Homo sapiens), Q9UNA4. AID 588590, 2011. Potency, µM (titrated, usually from 115 µM), for the others: at the top dose activity, negative = inhibition, actives largely listed as inhibitors. 390,000 tested, 1% active. Pol iota fluorescent replication assay, 10 min; note: potency is the fitted concentration of half-maximal effect
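Fluorescent replication assay read twice, at 0 min and 10 min after adding 50 nM (final) substrate. Enzyme (10 nM) and compounds were first incubated 15 min at room temperature; enzyme-free buffer wells were negative controls.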
Pol beta inh: qHTS Assay for Inhibitors of DNA Polymerase Beta | P06746 | Pol beta primer extension/strand displacement, fluorescence kinetic | Potency, µM (titrated, usually from 114 µM), inactives show top-dose activity change, negative = inhibition, hits mostly inhibitors | 340,000 tested, 1.3% active; note: potency is the fitted concentration of half-maximal effect; % is set by controls: 0 for no effect and ±100 for the full control effect
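Pol beta (10 nM) was preincubated with compound for 15 min at room temperature. The reaction was then started with 50 nM substrate and read immediately and after a further 10 min at room temperature.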
PGK validate: qHTS for inhibitors of Phosphogylcerate Kinase: Hit Validation Screen | TbPGK coupled GAPDH assay, Kinase-Glo luminescence | 500 tested, 79% active | shares compounds with Pol kappa inh-1 | Potency, µM (titrated, usually from 57.5 µM), for inactives: top-dose activity change, negative = inhibition, usual class: inhibitors | AID 686980, 2013; note: potency is the fitted concentration of half-maximal effect; % is set by controls: 0 for no effect and ±100 for the full control effect; nearly all actives have a fitted effect of over 65% in size
POLI cherry-pick: qHTS for Inhibitors of Polymerase Iota: Confirmatory Assay for Cherry-picked Compounds. shares compounds with Pol kappa inh-1. Pol iota primer extension, TAMRA/BHQ fluorescence. Potency, µM, hits mostly inhibitors. 1,500 tested, 77% active; note: potency is the fitted concentration of half-maximal effect
GALK inh confirm: Confirmation Assay for Inhibitors of Human Galactokinase (GALK); shares compounds with Pol eta inh-1; purified GALK, Kinase-Glo ATP depletion luminescence; Potency, µM (titrated, usually from 115 µM), inactives show at the highest dose activity, negative = inhibition, hits mostly inhibitors; 150 tested, 70% active; AID 2015, 2009
GALK redox cs: Confirmatory Assay for Inhibitors of Human Galactokinase (GALK): Phenol-HRP redox assay counterscreen; shares compounds with Pol eta inh-1; Phenol red-HRP H2O2 redox cycling, absorbance 600 nm; Potency, µM (titrated, usually from 115 µM), inactives show top-dose activity change, negative = H2O2 signal, hits mostly inhibitors; 150 tested, 40% active
HEK293 viability: Secondary Assay for Inhibitors of Human Galactokinase (GALK): HEK-293 Cell Viability Assay | shares compounds with Pol eta inh-1 | AID 2547, 2010 | Potency, µM (titrated, usually from 46.1 µM), without a hit: at the top dose activity change, negative = cytotoxicity, usual class: inhibitors | 170 tested, 10% active | HEK-293 viability, ATP luminescence (CellTiter-Glo), 24/48 h; note: potency is the fitted concentration of half-maximal effect; % is set by controls: 0 for no effect and ±100 for the full control effect
Pol kappa inh-2: qHTS for Inhibitors of Polymerase Kappa: Confirmatory Assay for Cherry-picked Compounds. shares compounds with Pol eta inh-1. purified Pol-kappa, fluorescent strand-displacement substrate. Potency, µM, usual class: inhibitors. 920 tested, 76% active. AID 720501, 2013; note: potency is the fitted concentration of half-maximal effect
Pol eta inh-2: qHTS for Inhibitors of Polymerase Eta: Confirmatory Assay for Cherry-picked Compounds. shares compounds with Pol eta inh-1. Pol eta primer extension, TAMRA/BHQ fluorescence, 10 min. Potency, µM, usual class: inhibitors. 2,600 tested, 64% active; note: potency is the fitted concentration of half-maximal effect
An asterisk follows results filed as active; ? = inconclusive; nt = no result given; [ ] = remark or other dose. Calls come from the whole dose curve; as a rule, active = well fitted curve in the direction sought with a large enough effect; inconclusive = small, poorly fitted or top-dose-only effect, or another doubt; inactive = no such curve, though single readings can be large; an effect the other way counts as inactive or inconclusive.

SMILES	Pol kappa inh-1	GLS inhibitor	APEX1 inh	Pol eta inh-1	Pol iota inh	Pol beta inh	POLI cherry-pick	Pol eta inh-2	others
CN(Cc1ccco1)C(=O)c1c[nH]c2ccc(S(=O)(=O)Nc3ccc4c(c3)OCCO4)cc2c1=O	-20%	1%	-1%	?	-29%	?	nt	nt
Cc1ccc(CCNC(=O)c2cc3c(s2)-c2ccccc2OC3)cc1	?	2%	nt	?	79µM*	14µM*	47*	?
CC(=O)Nc1ccc(N=Cc2c(O)c(C(=O)Nc3ccccc3)cc3ccccc23)cc1	5%	-5%	?	?	7%	?	30*	76*	Pol kappa inh-2=75*
O=C(COC(=O)c1c2c(nc3ccccc13)/C(=C\c1ccco1)CC2)NC1CCCC1	22µM*	?	nt	3.5µM*	6.3µM*	nt	19*	27*	Pol kappa inh-2=12*
CCOC(=O)C1=C(C)N(C[C@@H]2CC[C@@H](Cc3ccc(-c4ccccc4)cc3)O2)C(=O)NC1c1ccc(SCc2ccco2)c([N+](=O)[O-])c1 (stereo partly specified)	?	1%	-19%	13µM*	?	nt	60*	48*	Pol kappa inh-2=17*
COc1ccc(/C=N/Nc2ncc(Br)cn2)c(OC)c1	5%	?	-1%	28µM*	-4%	4.5µM*	42*	nt	Pol kappa inh-2=15*
Cc1ccc(Sc2ccc(/C=C3/C(=O)NN(c4ccccc4)C3=O)o2)cc1	?	-20%	2%	22µM*	-96%	?	67*	?	Pol kappa inh-2=24*
CC1=NN(c2ccccc2)C(=O)C1/C=C1\NC(=S)NC1=O (stereo unspecified)	25µM*	15%	5%	3.2µM*	?	-5%	47*	24*	Pol kappa inh-2=7.5*
O=C(N/N=C/c1ccc(-c2ccc(Cl)c(C(=O)O)c2)o1)c1cc2c(ccc3ccccc32)o1	32µM*	?	12%	11µM*	18µM*	?	75*	19*
CCN1/C(=C\C(=S)Nc2ccccc2)Sc2ccccc21	-20%	-15%	-4%	-25%	122%	-3%	nt	nt
CCc1ccc(S(=O)(=O)/N=C2\C=C(Nc3ccc(C(=O)O)cc3)C(=O)c3ccccc32)cc1	-8%	-11%	-15%	28µM*	11µM*	-30%	19*	21*	GALK inh confirm=?;GALK redox cs=12µM*;HEK293 viability=11µM*;Pol kappa inh-2=?
CC/C=C\C/C=C\C/C=C\C/C=C\C/C=C\CCCCCC(=O)O	-4%[19.4 µM]	nt	-9%	nt	nt	nt	nt	nt
N=c1ccn(Cc2cccc(Cl)c2)cc1	-8%	12%	-3%	-12%	13%	18%	nt	nt
Cn1c(N)c(C(=O)COC(=O)c2cc(-c3ccco3)nc3ccccc23)c(=O)n(C)c1=O	?	7.9µM*	?	7.9µM*	7.1µM*	16µM*	24*	19*
O=C(Nc1ccccc1F)c1cc(-c2ccco2)nc2ccccc12	-31%	98%	nt	79µM*	?	nt	?	85*
C/C(=C\C(=S)Nc1ccccc1)Nc1ccccc1	-15%	13%	3%	-18%	8%	28%	nt	nt
O=C(CNS(=O)(=O)c1cccc2nonc12)NCc1ccc(F)cc1	7%	-13%	9%	0%	23%	1%	nt	nt
CSc1ccc(/C=C(\C(=O)O)c2ccc(S(=O)(=O)N3CCCCC3)s2)cc1	-26%	14%	?	?	?	?	nt	nt
COC(=O)c1ccccc1NC(=O)COC(=O)c1ccco1	-18%	12%	-13%	?	?	?	nt	nt
COc1ccc(-c2cc(C(F)(F)F)c3c(n2)sc2c(O)cc(=O)[nH]c23)c(OC)c1	20µM*	-24%	0%	13µM*	?	56µM*	67*	67*
COc1ccc(B(O)O)c(CN2CCN(C(=O)OC(C)(C)C)CC2)c1	-26%	2%	nt	-6%	?	nt	nt	nt	PGK validate=?
Cc1nnc(SCC2=C(C(=O)O)N3C(=O)C(NC(=O)Cn4nc(C(F)F)cc4C)C3SC2)s1 (stereo unspecified)	?	-18%	?	8.9µM*	16µM*	?	nt	27*	PGK validate=?
CCOc1ccccc1NC(=O)COc1coc(CN2CCCc3ccccc32)cc1=O	-13%	6%	-10%	-9%	9%	nt	nt	nt
